Results reported in ChEMBL document CHEMBL3988442, “University of Dundee, Small-Polar-MMV Screening Library” (2021).
In all, about 48,000 compounds went through this assay and about 13,000 (27%) showed an effect of 50% or more. The list shows a part of the results.

The compounds below were run on Wolbachia pipientis (assay: Anti-Wolbachia Cell-Based Screen). Details: 5 µM.
Type: functional
Parameters: scale not given: in the data most compounds retested in dose-response had high values

Compared with `CC(C)N1CCC(N2CCOC3(CCCC3)C2)C1=O` (stereo not given), `CC(C)CCN1CC2(CCCN(C(=O)NCc3cccs3)C2)CCC1=O` (stereo not given) is lower in “Percent Effect” value: 10.32% for the first, 1.307% for the second.

Compared with `Cc1cnc(CNc2c(F)cccc2-n2cccn2)o1`, `O=C(O)Cc1cccc(-n2ccnc2-c2ccc(F)c(Cl)c2)c1` is higher in “Percent Effect” value: -16.45% for the first, -0.5745% for the second.

Going from `O=C(O)C(F)(F)F.O=C(O)C(F)(F)F.O=C(O)C(F)(F)F.O=C(O)c1cc2c(nc1-c1ccncc1)CCN(C1CCOC1)CC2` (stereo not given) to `O=C(O)C(F)(F)F.O=C(O)C(F)(F)F.c1cncc(CN2CCc3ncnc(C4CC4)c3CC2)c1`, the “Percent Effect” value rises from -8.005% to 8.838%.

First: CC(C)c1cc(C(F)(F)F)n2nc(CCC(=O)O)nc2n1
Second: O=C(O)CCc1nc2nccc(C(F)(F)F)n2n1
The “Percent Effect” value of the first is lower: -4.305% for the first, 112.1% for the second.

Compared with `O=C(O)CCc1cc2n(n1)CCCN(C(=O)c1ccc(F)cc1F)C2`, `O=C(O)CCc1nc2nccc(-c3ccc(F)cc3)n2n1` is higher in “Percent Effect” value: -66.14% for the first, 119.2% for the second.

Compared with `N#Cc1ccnc(N2CCN(CC(O)c3ccc(F)cc3)CC2)c1` (stereo not given), `Cc1ccc(C(=O)NCc2ccnc(N3CCN(C)CC3)c2)cn1` is lower in “Percent Effect” value: -11.77% for the first, -19.75% for the second.

Compared with `O=C(O)Cc1nc2nccc(-c3ccc(F)cc3)n2n1`, `Cn1c(-c2ccc(F)cc2)cn2cc(C(=O)N3CC[C@@H](O)C3)nc2c1=O` is lower in “Percent Effect” value: 127% for the first, 4.586% for the second.

First: CCN(Cc1c(F)cccc1F)C(=O)c1ccncc1O
Second: O=C(NCC(O)c1cccc(F)c1)c1cccnc1O (stereo not given)
The “Percent Effect” value of the first is lower: -5.979% for the first, -4.303% for the second.

First: COCC1CCN(S(=O)(=O)N2C[C@H](c3ccccc3)[C@@H](N)C2)CC1
Second: COc1nn(C)c2c1CCCN(S(=O)(=O)c1cccc(C)c1)C2
The “Percent Effect” value of the first is lower: -1.102% for the first, 0.0765% for the second.

Going from `CCc1ccc2nc(C)cc(C(=O)NCc3csc(N(C)C)n3)c2c1` to `CCc1cc(C(=O)NCC2CCN(Cc3cccc(C)n3)C2)on1` (stereo not given), the “Percent Effect” value rises from -26.8% to 1.32%.

Compared with `O=C(C1CC1)N1CC[C@H]2C(=O)N(c3ccsc3)CCO[C@H]2C1`, `CCn1cc(CN2C[C@H]3CC[C@@H]2CN(C(=O)C2CCC2)C3)cn1` is lower in “Percent Effect” value: 9.146% for the first, 1.465% for the second.

Going from `FC(F)C(F)(F)COCc1ncnn1-c1ccc2c(c1)OCO2` to `O=C(O)C(F)(F)F.c1nc2c(c(C3CC3)n1)CCN(Cc1ccc3c(c1)OCO3)CC2`, the “Percent Effect” value falls from -0.1872% to -14.88%.

Compared with `CN(C)C(=O)NC1COC2(CCN(Cc3ccc(Cl)c(F)c3)CC2)C1.O=C(O)C(F)(F)F` (stereo not given), `Fc1ccc(CN2CCc3ncnc(C4CCOC4)c3CC2)cc1.O=C(O)C(F)(F)F` (stereo not given) is lower in “Percent Effect” value: 5.668% for the first, -4.98% for the second.

Compared with `CC(O)CN1CCN(C(=O)c2ccc(Cn3cccc3)cc2)CC1` (stereo not given), `CCC(O)CN1CCN(C(=O)c2ccc(Cn3cccc3)cc2)CC1` (stereo not given) is higher in “Percent Effect” value: 3.366% for the first, 90.26% for the second.

Compared with `CC(O)CN1CCN(C(=O)c2ccc(Cn3cccn3)cc2)CC1` (stereo not given), `O=C(c1ccc(Cn2cccc2)cc1)N1CCN(CCO)CC1` is higher in “Percent Effect” value: 3.707% for the first, 94.5% for the second.

Compared with `O=C(c1ccc(Oc2cccnc2)cc1)N1CCN(CCO)CC1`, `CCCN1CCN(C(=O)c2ccc(Cn3cc(Br)cn3)cc2)CC1` is lower in “Percent Effect” value: 6.053% for the first, -5.49% for the second.

Going from `Cc1cc2c(c(-c3cnccn3)c1)OC(CN)C2` (stereo not given) to `COc1ncc(C)cc1NC(=O)CCc1ccccn1`, the “Percent Effect” value falls from -6.126% to -10.54%.

Going from `CCN(Cc1nc(COC)no1)Cc1cccnc1NC(=O)C(C)(C)C` to `CCc1nc(CN2CCCN(c3nc4ccccc4o3)CC2)no1`, the “Percent Effect” value rises from -4.491% to 1.249%.

First: Cc1c(Cl)cccc1NC(=O)c1nc[nH]n1
Second: Cc1c(Cl)cccc1NC(=O)CCNc1ccc(C#N)cn1
The “Percent Effect” value of the first is higher: 83.83% for the first, 0.2076% for the second.

Compared with `Cc1c(Cl)cccc1NC(=O)Cn1cc(C(=O)O)ccc1=O`, `CCc1ccc(C(=O)O)cc1S(=O)(=O)Nc1ccc(=O)n(C)c1` is lower in “Percent Effect” value: 1.545% for the first, -7.326% for the second.

Compared with `O=C(O)C(F)(F)F.O=C(O)C(F)(F)F.c1ccc(CN2CCc3ncnc(C4CC4)c3CC2)nc1`, `O=C(O)C(F)(F)F.c1ccc(CN2CCc3ncnc(C4CC4)c3CC2)cc1` is higher in “Percent Effect” value: -2.713% for the first, 85.35% for the second.

First: Fc1ccc(CN2CCc3ncnc(C4CC4)c3CC2)cc1.O=C(O)C(F)(F)F
Second: COc1ccc(CN2CCc3ncnc(C4CC4)c3CC2)cc1.O=C(O)C(F)(F)F
The “Percent Effect” value of the first is lower: 98.26% for the first, 110.6% for the second.

Compared with `CCN(C)c1ncnc2c1CCN(Cc1ccc(OC)cc1)CC2.O=C(O)C(F)(F)F.O=C(O)C(F)(F)F`, `COc1ccc(CN2CCc3ncnc(C4CCOC4)c3CC2)cc1.O=C(O)C(F)(F)F` (stereo not given) is lower in “Percent Effect” value: -7.101% for the first, -16.69% for the second.

First: Cc1ccc(O)c(C(=O)N2CCC(CNC(=O)OC(C)(C)C)C2)c1 (stereo not given)
Second: CCn1ncnc1CN1CCC(CNC(=O)c2cccc(C)c2)C1 (stereo not given)
The “Percent Effect” value of the first is lower: 18.78% for the first, 94.27% for the second.

Going from `Cc1cc(NC(=O)c2ccc(N3CCOCC3)c(F)c2)[nH]n1` to `Cc1cc(CN2CCC(CNC(=O)c3nccc4ccccc34)C2)[nH]n1` (stereo not given), the “Percent Effect” value rises from -5.615% to 5.129%.

Compared with `Cl.O=C(NC[C@@]1(COc2cnccn2)C[C@@H](O)[C@@H](O)C1)C1CC1`, `O=C(NC1CCc2nccn2C1)c1ccc(OCC2CC2)nc1` (stereo not given) is lower in “Percent Effect” value: -0.6559% for the first, -10.39% for the second.

Compared with `O=C(NCCc1ccccc1F)NCC(O)c1cccc(F)c1` (stereo not given), `O=C(NCc1ccccc1F)NCC(O)c1cccc(F)c1` (stereo not given) is higher in “Percent Effect” value: 91.24% for the first, 109.5% for the second.

Compared with `CN1CCN(C)C(c2nnc3ccc(C(=O)N4CCOCC4)cn23)C1.O=C(O)C(F)(F)F.O=C(O)C(F)(F)F` (stereo not given), `CNc1cncc(C2CCCN2C(=O)c2ccc3oc(=O)n(C)c3c2)n1` (stereo not given) is lower in “Percent Effect” value: 7.547% for the first, -20.51% for the second.

Compared with `CO[C@H]1[C@@H]2CC[C@H]1CN(c1nc(C)nc3sccc13)C2`, `CO[C@H]1[C@@H]2CC[C@H]1CN(c1nc(C)nc3ccsc13)C2` is higher in “Percent Effect” value: 2.93% for the first, 116.9% for the second.

First: Cc1nc(N2CCC(C(O)c3nccn3C)CC2)c2sccc2n1 (stereo not given)
Second: CC(C)c1nccn1CCC(=O)N1CCCCC1c1ccn[nH]1 (stereo not given)
The “Percent Effect” value of the first is lower: -1.351% for the first, 89.39% for the second.

Compared with `Cc1nc2c(c(N3CCC(O)(CN4CCCC4)CC3)n1)CCNCC2`, `Cn1nc(C2CC2)c2c1NC(=O)CC2c1cc(CN2CCCC2)cs1` (stereo not given) is lower in “Percent Effect” value: -22.09% for the first, -26.2% for the second.

First: CC(C)c1nccn1CCC(=O)N1CCCC1c1cccn1C (stereo not given)
Second: CNc1cncc(C2CCCN2C(=O)CCn2ccnc2C(C)C)n1 (stereo not given)
The “Percent Effect” value of the first is lower: 1.985% for the first, 103% for the second.

Going from `CNc1cncc(C2CCCN2C(=O)Cn2c(=O)oc3ccccc32)n1` (stereo not given) to `CNc1cncc(C2CCCN2C(=O)Cn2ccnc2C)n1` (stereo not given), the “Percent Effect” value rises from 88.17% to 100.6%.

Compared with `CNc1cncc(C2CCCN2C(=O)CCn2ccnc2)n1` (stereo not given), `CCc1nccn1CCC(=O)N1CCCC1c1cncc(NC)n1` (stereo not given) is lower in “Percent Effect” value: 78.35% for the first, 72.9% for the second.

Going from `O=C(Cn1c(=O)oc2ccccc21)N1Cc2cncnc2C1` to `Cn1cc(C2CCCN2C(=O)CCn2ccc3ccccc32)cn1` (stereo not given), the “Percent Effect” value rises from -8.946% to 20.59%.

First: O=C(NCCCn1ccnc1)N1CCCC1c1ccncc1 (stereo not given)
Second: CCc1nccn1CCC(=O)N1CCCC1c1ccc(F)cc1 (stereo not given)
The “Percent Effect” value of the first is lower: 0.09304% for the first, 18.71% for the second.

Going from `CC(C)(C)Cc1noc2ncc(C(=O)N3CCCSCC3)cc12` to `Cc1cnn(CC2CCCN2C(=O)c2csc(C(C)C)n2)c1` (stereo not given), the “Percent Effect” value rises from -8.808% to 113.9%.

First: CN(C(=O)Cc1ccc(NC(=O)NC2CC2)cc1)c1ccccc1
Second: C=C(C)CN1CCC(NC(=O)NCCc2ccc(N(C)C)cc2)CC1
The “Percent Effect” value of the first is higher: 5.932% for the first, -10.94% for the second.

First: COc1cccc(/C=C/CCN2CCC(C(=O)N3CCCC3)CC2)c1
Second: COCc1nc(C(=O)N2CCCCC2Cn2cc(C)cn2)cs1 (stereo not given)
The “Percent Effect” value of the first is lower: -5.123% for the first, 2.393% for the second.

Going from `CCc1nccn1CCC(=O)N1CC[C@H](CO)[C@H](O)C1` to `CCn1ccnc1CN1CCC(CNC(=O)c2ccc(C)nc2)C1` (stereo not given), the “Percent Effect” value rises from -12.26% to -5.867%.

Going from `O=C(NC1CCN(C2CC2)CC1)c1[nH]nc(C2CC2)c1Cl` to `Cc1cnn(CC2CCCN2C(=O)c2csc(C3CC3)n2)c1` (stereo not given), the “Percent Effect” value rises from 0.5841% to 86.35%.

Compared with `CSCC(C)(O)CNC(=O)Nc1cc(C)cc(C)c1` (stereo not given), `CCOCCn1c(=O)[nH]c2cc(C(=O)N(C)Cc3cc(C)[nH]n3)ccc21` is higher in “Percent Effect” value: -12.06% for the first, 4.063% for the second.

Compared with `CNc1cc(N2CCC(O)(CNC(=O)c3ccc(C)nc3)C2)ncn1` (stereo not given), `CNc1cc(N2CCCC2CNCc2cnc(C)cn2)ncn1` (stereo not given) is lower in “Percent Effect” value: 87.58% for the first, -4.576% for the second.

First: COCc1nc(C(=O)N2CCCC2Cn2cc(C)cn2)cs1 (stereo not given)
Second: Cc1cnn(CC2CCCCN2C(=O)c2ccc(C#N)c(C)n2)c1 (stereo not given)
The “Percent Effect” value of the first is higher: 115.1% for the first, 2.901% for the second.

Compared with `COCc1nc(C(=O)N2CCCC2c2ccccc2C)cs1` (stereo not given), `O=C1CC(N(C(=O)Cc2csc(-c3ccccc3)n2)C2CC2)C(=O)N1` (stereo not given) is lower in “Percent Effect” value: 8.95% for the first, 1.029% for the second.

Compared with `CC(Nc1ccc(CN2CCCC2=O)cc1)c1ccc(C#N)cc1` (stereo not given), `Nc1cc(C(=O)NCC2CCN(Cc3cccc(O)c3)C2)ccn1` (stereo not given) is lower in “Percent Effect” value: 3.244% for the first, -106.2% for the second.

Compared with `CC(=O)N1CCc2nc3sc(C(N)=O)c(N)c3c(C(F)(F)F)c2C1`, `O=C1CC(N(C(=O)c2ccc3c(c2)CCC3)C2CC2)C(=O)N1` (stereo not given) is lower in “Percent Effect” value: 0.4865% for the first, -12.36% for the second.

Compared with `CCn1ncnc1CN1CCC(CNC(=O)c2cccc(C)n2)C1` (stereo not given), `Cc1cccc(-c2nc(C)nn2CN2CCC3(CC2)OCCO3)c1` is lower in “Percent Effect” value: 95.93% for the first, 0.3778% for the second.

Going from `Cc1ccccc1C(C(=O)N(Cc1cnn(C)c1)CC(C)C)N(C)C` (stereo not given) to `Cc1cccnc1N1CCN(C(=O)CCc2cn3ccccc3n2)CC1`, the “Percent Effect” value rises from -6.978% to -2.508%.

Going from `O=C1CC(N(C(=O)COc2ccc(F)cc2F)C2CC2)C(=O)N1` (stereo not given) to `O=C1CC(N(C(=O)CCc2cc(F)ccc2F)C2CC2)C(=O)N1` (stereo not given), the “Percent Effect” value rises from 87.23% to 101%.

First: COc1cc(C(=O)N(C2CC2)C2CC(=O)NC2=O)ccc1C (stereo not given)
Second: COc1ccc(C(=O)N(C2CC2)C2CC(=O)NC2=O)cc1 (stereo not given)
The “Percent Effect” value of the first is lower: -10.25% for the first, -6.531% for the second.

Going from `O=C1CC(N(C(=O)c2ccccc2Br)C2CC2)C(=O)N1` (stereo not given) to `O=C1CC(N(C(=O)c2ccc(-n3cccc3)cc2)C2CC2)C(=O)N1` (stereo not given), the “Percent Effect” value rises from -20.12% to -5.765%.

With `O=C1CC(N(C(=O)CCc2c[nH]c3ccccc23)C2CC2)C(=O)N1` (stereo not given) the “Percent Effect” value was 78.13%.
